This is a sample that favours compounds with a hit; in the whole collection about 3% have one here.
BH1578 lux ind = induces V. cholerae light production without autoinducers | activation, % at 18.7 µM | V. cholerae BH1578 lux reporter, luminescence, 6 h | 0.16% of 350,000 active; in the data active means activation mostly above about 9.7%, no sharp cut-off
Mtb FBA inh = Mtb fructose-bisphosphate aldolase inhibition; P9WQA3; purified M. tuberculosis FBA, fluorescence read-out; inhibition, % at 1 µM; 2.3% of 360,000 active;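 further: 0% = vehicle and 100% = reference inhibitor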
Target sequence (P9WQA3 whole entry, looked up): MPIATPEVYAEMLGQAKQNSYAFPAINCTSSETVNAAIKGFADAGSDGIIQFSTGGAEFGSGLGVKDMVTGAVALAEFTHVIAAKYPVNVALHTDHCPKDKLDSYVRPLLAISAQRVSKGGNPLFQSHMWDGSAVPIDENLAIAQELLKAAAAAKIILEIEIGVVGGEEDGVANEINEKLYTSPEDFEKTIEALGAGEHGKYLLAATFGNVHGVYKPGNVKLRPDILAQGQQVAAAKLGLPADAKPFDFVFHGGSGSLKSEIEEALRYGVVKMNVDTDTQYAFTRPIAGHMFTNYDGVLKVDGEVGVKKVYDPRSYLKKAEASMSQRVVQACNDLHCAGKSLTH
GDH-TPI counter-1 = counter-screen for M. tuberculosis FBA inhibitors: GDH-TPI coupled enzymes | AID 588335 | 1.2% of 360,000 active | inhibition, % at 4.8 µM | GDH-TPI coupled enzyme counterscreen, NADH absorbance; in the data active means inhibition above about 30%;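 further: 0% = DMSO wells and 100% = wells lacking the enzyme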
Mtb BioA inh = BioA (M. tuberculosis) enzyme inhibition | purified M. tuberculosis BioA enzyme, plate reader | inhibition, % at 9.99 µM | 0.096% of 360,000 active; in the data active means inhibition above about 40%
Mtb FBA inh conf = confirmation of M. tuberculosis fructose-bisphosphate aldolase inhibitors; shares compounds with Mtb FBA inh; purified M. tuberculosis FBA, fluorescence read-out; inhibition, % at 1 µM; 78% of 5,600 active; AID 651616;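 further: 0% = vehicle wells and 100% = reference inhibitor wells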
GDH-TPI counter-2 = inhibits GDH-TPI coupling enzymes, flagging Mtb FBA hits. shares compounds with Mtb FBA inh. GDH-TPI coupled enzyme counterscreen, fluorescence. inhibition, % at 1 µM. 81% of 5,600 active. AID 652141; in the data active means inhibition above about 10%
* marks the source's active call; other numbers are inactive results; i = inactive; / = no result given; + = active, no number. Unless noted, no stated cut-off is given here; in the data, active means inhibition above about 27%; inactive means the rest.

SMILES	BH1578 lux ind	Mtb FBA inh	GDH-TPI counter-1	Mtb BioA inh	Mtb FBA inh conf	GDH-TPI counter-2
CC(C)N1CCN(C2CSCCSC2)CC1CCO (stereo unspecified)	0	52*	12	0	+	+
Cc1nc(Nc2ccccc2)sc1-c1ccccc1	1	0	10	0	/	/
COc1cc(-c2nc(-c3ccccc3)c(-c3cccs3)[nH]2)cc(OC)c1OC	0	46*	18	0	1	-5
Cc1csc2ncc(C(=O)NC(C)c3ccccc3)c(=O)n12 (stereo unspecified)	i	63*	22	0	199*	159*
Cc1cc(=O)oc2cc(OCC(=O)N3CC(=O)Nc4ccccc43)c(Cl)cc12	i	22	11	1	/	/
C[C@H]1CCCCO[C@H](CN(C)CC2CCCCC2)[C@@H](C)CN([C@@H](C)CO)C(=O)c2cc(NC(=O)Nc3ccc4c(c3)OCO4)ccc2O1	/	/	/	-1	/	/
COc1ccc(/C=C/C(=O)Nc2ccc3nc4n(c(=O)c3c2)CCCC4)cc1	0	-1	18	/	/	/
O=c1c2c(nc3cc(-c4ccc(F)cc4)[nH]n13)CCC2	0	38*	4	/	119*	81*
COCCNc1nnc(SC(C)C(=O)Nc2c(C)n(C)n(-c3ccccc3)c2=O)s1 (stereo unspecified)	0	0	-9	-1	/	/
C[C@@H]1CCCCO[C@@H](CN(C)C(=O)CCC(F)(F)F)[C@H](C)CN([C@H](C)CO)C(=O)c2cc(NS(=O)(=O)c3cccs3)ccc2O1	/	/	/	-6	/	/
Cc1ccc(-c2cc(C(=O)N3CCN(c4ccccc4O)CC3)c3ccccc3n2)o1	i	38*	7	3	106*	103*
Cc1c(C)c2ccc(O[C@@H]3O[C@H](CO)[C@H](O)[C@H](O)[C@H]3O)c(C)c2oc1=O	i	34*	16	0	49*	44*
Cc1cc(OC(C)C(=O)NC2CC(C)(C)NC(C)(C)C2)c2c(C)c(C)c(=O)oc2c1 (stereo unspecified)	0	71*	13	-3	+	+
CC1(C)OC(=CC=Nc2ccc(Cl)cc2)OC1(C)C	i	49*	20	-1	+	+
Cc1ccc(S(=O)(=O)Nc2ccc3c(c2)C(=O)N([C@@H](C)CO)C[C@H](C)[C@@H](CN(C)C(=O)Nc2ccc(F)cc2)O3)cc1	/	/	/	0	/	/
C[C@@H]1CN([C@H](C)CO)C(=O)c2cc(NC(=O)CCC(F)(F)F)ccc2O[C@@H]1CN(C)CC1CCCCC1	/	/	/	-1	/	/
COc1ccc(NC(=O)N[C@@H]2CC[C@@H](CC(=O)NC3CCC3)O[C@H]2CO)cc1	/	/	/	-1	/	/
O=C1c2ccccc2NC(c2ccccc2)N1Cc1ccco1 (stereo unspecified)	/	51*	-9	6	3	1
Cc1cc(=O)n2[nH]cc(-c3ccccc3)c2n1	0	34*	7	-3	73*	60*
COc1ccc(/C=C2\SC(=O)N(CCNC(=O)Cn3cnnn3)C2=O)cc1	1	-2	22	/	/	/
C[C@H](CO)N1C[C@H](C)[C@H](CN(C)Cc2ccc(Cl)c(Cl)c2)Oc2ccc(NS(C)(=O)=O)cc2C1=O	/	/	/	2	/	/
O=C(COc1ccc2c3c(c(=O)oc2c1)CCCC3)NCCCn1ccnc1	0	29*	6	0	+	194*
CC(Oc1ccc2c3c(c(=O)oc2c1)CCCC3)C(=O)NCC1CCC(C(=O)O)CC1 (stereo unspecified)	-19	73*	10	0	63*	57*
CCCC#Cc1cnc2c(c1)C(=O)N([C@@H](C)CO)C[C@@H](C)[C@H](CN(C)CCC)O2	/	/	/	2	/	/
Cc1ccc2nc3c(cc(C(=O)NC4CCCCC4)c(=N)n3C3CCCCC3)c(=O)n2c1	i	71*	-4	0	121*	85*
SMILES	BH1578 lux ind	Mtb FBA inh	GDH-TPI counter-1	Mtb BioA inh	Mtb FBA inh conf	GDH-TPI counter-2
Cc1c(OC(C)C(=O)NCc2ccccn2)ccc2c3c(c(=O)oc12)CCCC3 (stereo unspecified)	0	68*	3	17	3	1
Cc1ccc(Cn2c(=N)c(C(=O)NC3CCCC3)cc3c(=O)n4ccccc4nc32)cc1	i	53*	9	-1	99*	98*
COc1ccc(-c2cc3cc(OC)c(OC)cc3cn2)cc1	-1	89*	10	0	45*	33*
COc1cccc(C2Nc3ccccc3C(=O)N2Cc2ccccc2)c1 (stereo unspecified)	-1	61*	-1	0	24	18*
O=C(C[C@H]1C[C@H]2c3cc(NC(=O)Nc4ccccc4F)ccc3O[C@H]2[C@H](CO)O1)NCC1CC1	/	/	/	1	/	/
COc1ccc(CCNC(=O)Nc2ccc3c(c2)c(=O)n(C)n3Cc2ccc(Cl)cc2)cc1OC	0	88*	-2	3	29*	28*
CCC(C)NC(=O)c1cc2c(=O)n3cccc(C)c3nc2s1 (stereo unspecified)	i	104*	8	0	171*	147*
C[C@@H](NC(=O)[C@H]1[C@H](CO)[C@H]2Cn3c(cccc3=O)[C@H]2N1CC1CC1)c1ccccc1	/	/	/	-1	/	/
Oc1ccccc1-c1nc2c3ccccc3c3ccccc3c2[nH]1	i	94*	12	-2	99*	90*
CSc1nc2ccc(NC(=O)c3ccco3)cc2s1	0	-4	21	/	/	/
Cc1sc(NC(=O)c2ccco2)c(C(=O)c2ccc(Cl)cc2)c1C	0	1	5	/	/	/
Cc1cccc(Oc2coc3cc(O)ccc3c2=O)c1	i	37*	10	1	72*	63*
Cc1c(C)c2ccc(OCC(=O)N(C)C)c(C)c2oc1=O	0	79*	12	4	148*	125*
CCOC(=O)CCc1c(C)c2ccc(OCC(=O)N(CC)CC)c(C)c2oc1=O	0	76*	0	/	18	20*
CC(C)(C)NC(=O)Nc1ccc2nccnc2c1	i	61*	12	/	0	-5
Cc1cccc(S(=O)(=O)c2c(N)n(-c3ccccc3)c3nc4ccccc4nc23)c1	0	74*	16	0	63*	50*
Cc1nn(CCc2nn[nH]n2)c2nc(-c3ccccc3)cc(C(F)(F)F)c12	-3	40*	5	/	+	164*
Nc1ccccc1S(=O)(=O)c1ccccc1N	-7	-5	4	0	/	/
COCCCn1c(C(=O)N2CC(C)OC(C)C2)cc2c(=O)n3cccc(C)c3nc21 (stereo unspecified)	i	74*	27	1	+	+
Cc1cc(OC(C)C(=O)NCCN2CCOCC2)c2c(C)cc(=O)oc2c1 (stereo unspecified)	0	33*	-3	1	76*	64*
N#Cc1ccc(-c2nc3ccc(Br)cc3c(=O)n2O)cc1	i	0	-3	1	/	/
Cc1ccc2nc(NCCO)nc(-c3ccccc3)c2c1	i	37*	0	-1	73*	48*
CC(=O)c1ccc(Nc2cc(C)nc3c(C)cc(C)cc23)cc1	-1	-4	9	/	/	/
